Screens as filed in PubChem BioAssay.
IEC-6 cytotox – cytotoxicity in IEC-6 intestinal epithelial cells, primary screen, cytotoxicity control for KLF5 inhibitor project, cell-based, luminescence; IEC-6 cytotoxicity, luminescence viability; actives 0.78% (n = 290,000); AID 1825, 2009; inhibition, % at 5 µM; in the data active = inhibition above about 22%;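 note: 0% = plate median of test compound wells and 100% = cytotoxic reference compound wells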
CSC inhib – cancer stem cell viability inhibitors, primary screen, luminescence | cancer stem cell-like cells viability | inhibition, % at 7.5 µM | actives 1.1% (n = 300,000); in the data active = inhibition above about 75%; tested in HMLE shEcad cells
SKKanGAS inh – S. pyogenes SKKanGAS growth inhibitors in kanamycin, primary screen, streptokinase expression inhibitor project, SKKanGAS strain, BacTiter-Glo luminescence. 6 h. inhibition, % at 7.5 µM. actives 1.3% (n = 300,000);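 active = mean replicate score, as percent of positive control median, at least 50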;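 note: strain carries kanamycin resistance gene driven by streptokinase promoter and grows in 40 µg/ml kanamycin; loss of luminescence reflects streptokinase promoter inhibition or plain growth inhibition; 0% = median of DMSO wells and 100% = positive control at its reference dose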
KLF5 inhibitor – KLF5 expression inhibitors, primary screen, DLD-1 cells, luminescence; inhibition, % at 5 µM; DLD-1 KLF5 promoter-luciferase reporter; actives 0.23% (n = 290,000); AID 1700, 2009;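 active = inhibition above a per-plate limit of that plate's mean compound inhibition plus 3 SD, cut at about 60% in these data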;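 note: 0% = DMSO wells and 100% = LY294002 at 200 µM; higher means less KLF5 promoter-driven luciferase light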
aSyn UTR inh – MLPCN primary screen, SNCA 5' untranslated region | alpha-synuclein 5'UTR reporter, inhibitor activity | inhibition, % (tested at 7.5 µM) | actives 0.82% (n = 300,000) | AID 1813, 2009; in the data active = inhibition above about 60%;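 note: H4 neuroglioblastoma cells stably carrying SNCA 5'UTR luciferase fusion; 0% = DMSO wells and 100% = positive control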
Active calls of the source: *; ? = inconclusive; . = not tested or not shown. An excerpt weighted towards active compounds, which were near 3% of everything screened.

SMILES | IEC-6 cytotox | CSC inhib | SKKanGAS inh | KLF5 inhibitor | aSyn UTR inh
S=c1[nH]nc(-c2cc(-c3ccccc3)n[nH]2)n1/N=C/C(Br)=C/c1ccccc1 | 4 | 83* | 18 | 3 | -42
Cc1ccn2cc(-c3ccc(Br)cc3)nc2c1 | 7 | 15 | -4 | -44 | 63*
O=C(Nc1ccccc1N1CCCCC1)c1ccc(Cl)c([N+](=O)[O-])c1 | -2 | 80* | -12 | 19 | 51
COCCN(C(=O)COC(=O)/C=C/c1ccc2c(c1)OCO2)c1c(N)n(Cc2ccccc2)c(=O)[nH]c1=O | . | -4 | 0 | . | -28
COc1nnc(-c2ccc(C)c(S(=O)(=O)NC(C)C)c2)c2ccccc12 | 3 | -22 | -4 | -35 | 0
O=C(CCn1cnc2ccccc21)N/N=C/C=C/c1ccccc1 | 3 | 4 | 0 | -6 | -12
Cc1ccc(-n2[nH]c(C)c(C=Nc3ccc4[nH]c(=O)[nH]c4c3)c2=O)cc1 | 5 | . | 21 | 23 | -16
O=S(=O)(NCC(c1cccs1)N1CCc2ccccc2C1)c1ccccc1 (centres undefined) | . | -9 | 12 | . | -9
COc1ccc(Cl)cc1C(=O)NNC(=O)c1cccs1 | . | 5 | . | . | .
O=C(N/N=C/c1ccc([N+](=O)[O-])o1)c1cn(-c2ccccc2)nc1-c1ccc(Cl)cc1 | -1 | 27 | 107* | -29 | -42
OCCN1CCN(Cc2cc(Cl)c3cccnc3c2O)CC1 | -3 | 23 | -8 | -15 | 20
Cc1cc(C(F)(F)F)c2c(n1)sc1c(O)cc(=O)[nH]c12 | 5 | 9 | 50* | -28 | 11
COc1ccc(/C=C2/C(=O)N(c3nc4ccccc4s3)N=C2CSc2ccc(Cl)cc2)cc1 | 3 | 92* | 68* | -13 | -42
CCOc1ccc(N=C2NC(=O)S/C2=C\c2ccc(Cl)cc2)cc1 | -8 | 1 | 4 | -11 | -10
COc1ccc(S(=O)(=O)N2CCOC2CNC(=O)C(=O)NCc2ccccc2Cl)cc1 (centres undefined) | -5 | -1 | 52* | -46 | 5
CC[C@@]1(O)C(=O)OCc2c1cc1n(c2=O)Cc2cc3c(CN(C)C)c(O)ccc3nc2-1 | . | 104* | -5 | . | 26
C=CCn1c(SCCC)nc2sc3c(c2c1=O)CCc1ccccc1-3 | -5 | 83* | 15 | 9 | 18
CC(C)/C=C/C(=O)N1CCCC(N2CCN(c3ccccc3F)CC2)C1 (centres undefined) | -14 | -16 | 0 | -10 | 8
CN1CCN(/N=C/c2ccc(N(c3ccccc3)c3ccccc3)cc2)CC1 | -1 | 86* | 10 | -19 | 71*
CCOc1ccc(N(C)c2ccc(/C=C3/SC(=S)NC3=O)cc2)cc1 | -6 | 97* | 65* | -47 | 7
CCOc1ccccc1CNc1ncnc2ccc(-c3c(C)noc3C)cc12 | . | 112* | . | . | .
COc1ccc(NC(=S)Nc2nc(CC(=O)Nc3ccccc3OC)cs2)cc1 | 8 | 0 | 58* | -50 | -22
COc1ccccc1C(C)NC(=O)CCNC(=O)c1ccc(Cl)cc1 (centres undefined) | . | 4 | . | . | .
CCOc1cc(/C=N/Nc2cccc(C(=O)O)c2)ccc1OC(=O)c1ccccc1 | 5 | . | 50* | -53 | 98*
Cc1c(CCC(=O)NC2CC2)c(=O)oc2cc(O)ccc12 | 3 | 3 | -1 | -21 | 15
SMILES | IEC-6 cytotox | CSC inhib | SKKanGAS inh | KLF5 inhibitor | aSyn UTR inh
Cc1cccc(CN2C(=O)[C@@H]3Cc4c([nH]c5ccccc45)C(C)(C)N3C2=O)c1 | . | 76* | 19 | . | -4
CCOC(=O)c1c(C)oc2c1c(C(c1cccnc1)N1CCOCC1)c(O)c1ccccc12 (centres undefined) | 12 | 83* | 4 | -38 | -245
O=C(NNC(=O)c1ccc(F)cc1)c1ccncc1 | -3 | -12 | -5 | -26 | -17
CCN(CC(=O)Nc1c(F)cccc1F)C(=O)/C=C/c1ccc(S(=O)(=O)N2CCCCCC2)cc1 | . | 5 | -1 | . | 78*
N/C(=N\N=C/c1ccc(F)cc1)N/N=C\c1ccc(F)cc1 | 5 | 77* | -15 | -12 | -20
C[C@@]12CCC=C[C@H]1[C@H](c1ccc3ccccc3c1Br)N(Cc1ccccc1)C2=O | . | . | 75* | . | 5
Cc1cccc(C)c1NC(=O)C(=O)NCc1ccccn1 | -8 | -14 | -5 | 2 | 3
Cc1nn(CC(=O)NC2C(=O)N3C(C(=O)O)=C(CSc4nnnn4C)CSC23)cc1Br (centres undefined) | -6 | -15 | 109* | -25 | -17
COc1ccc(-c2sc3cc4c(cc3c2C#Cc2cncn2C)OCO4)cc1 | . | 67 | . | . | .
COc1ccc(N2CCc3c(C)nc4c(OC)cc(OC)cc4c32)cc1 | 8 | . | 0 | -43 | 7
Cc1cccc(C(=O)NCC(=O)NC2CCC(C)CC2)c1 (centres undefined) | . | -12 | -1 | . | -4
CC(C)(C)c1ccc(C(=O)N/C(N)=N/c2nc3ccccc3o2)cc1 | 1 | 8 | 7 | 8 | -24
Cc1ccc(-c2nn(-c3ccccc3)cc2CSC(=N)N)cc1 | 1 | 34 | 8 | -15 | 119*
CC(C)(C)c1ccc(OCC(=O)N/N=C/c2cc(Br)ccc2OC(=O)c2ccco2)cc1 | 5 | 101* | 13 | -10 | 83*
O=C(c1ccc(CS(=O)Cc2ccccc2Cl)o1)N1CCN(c2ccccn2)CC1 (centres undefined) | 0 | -3 | -3 | -8 | -85
CN(Cc1ccco1)c1ncnc2ccc(-c3ccc4c(c3)OCO4)cc12 | . | 23 | . | . | .
CCCn1c(NC(=O)c2cccc(C)c2C)nc2ccccc21 | 3 | 47 | 52* | -21 | -1
N#C/C(=N\Nc1ccc(Cl)cc1)C(N)=S | -1 | 37 | 97* | -14 | -19
COc1ccc(C(=O)C(c2ccccc2)N2CCOCC2)cc1 (centres undefined) | -4 | -9 | 8 | -22 | -21
CC1CCCCN1c1ccc(N)cc1C(N)=O (centres undefined) | -6 | -3 | -14 | -19 | -7
COc1ccc(NC(=O)C(OC(=O)c2cnc(C)cn2)c2ccccc2)cc1Cl (centres undefined) | . | -4 | 51* | . | -27
CCOC(=O)C1=C(C)NC(C)=C(C(=O)OCC)C1C(=O)OCC(=O)N1CCOCC1 | . | -18 | . | . | .
COc1ccc(S(=O)(=O)NC2CC(C)(C)NC(C)(C)C2)cc1C(C)C | 1 | 6 | -4 | -16 | 7
Cc1ccc(-c2nc(SC(C)C(=O)N3CCCC3)n[nH]2)cc1 (centres undefined) | . | -4 | 9 | . | -4
COc1ccc(Oc2c(Cl)cnn(-c3ccc(Cl)c(Cl)c3)c2=O)cc1 | 1 | ? | -2 | 19 | 73*
Oc1ccc(/C=N/Nc2nccnc2Cl)c(O)c1 | -3 | 95* | 10 | -13 | 88*
NC(=S)N/N=C/c1ncc(C(F)(F)F)cc1Cl | -8 | 91* | 9 | 34 | 61
Cn1nccc1C(=O)NC1CCN(Cc2ccccc2)CC1 | -3 | -19 | -5 | -26 | 3
